Screens from PubChem.
The sample as a whole holds a higher share of hits than the screen did.
HT1080 IDH1KD tx: HT-1080 IDH1 knockdown cell toxicity (counter line) | HT-1080 IDH1 knockdown viability, ATP luminescence, 48 h | Potency, µM (highest dose often 46.1 µM), without a hit: at the highest dose activity, negative = toxicity, most hits filed as cytotoxic | hit rate 2% among 360,000 | AID 686971;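 further: potency means the concentration at half of the fitted maximal effect; 0% = DMSO wells and -100% = cell-free medium wells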
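Cytotoxicity counter-line: IDH1KD HT-1080, 48 h, CellTiter-Glo. Curves classed by r2, magnitude and activity.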
HT1080-NT tox: kills 2HG-producing HT-1080-NT fibrosarcoma cells. HT-1080-NT fibrosarcoma viability, CellTiter-Glo ATP luminescence, 48 h. Potency, µM (series often up to 46.1 µM), for the others: top-dose activity, negative = less viability, actives largely listed as cytotoxic. hit rate 1.6% among 360,000. AID 686970;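 further: NT is the 2HG producing partner of a matched IDH1 knockdown line; potency means the concentration at half of the fitted maximal effect; 0% = DMSO-treated cells and -100% = media-only wells without cells; nearly all actives have a fitted effect of over 55% in size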
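Toxicity toward the 2HG-producing NT line was scored as %Activity, normalised to DMSO and no-cell wells, from CellTiter-Glo luminescence after 48 hours' treatment.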
DT40 TDP1 no CPT: qHTS for Inhibitors of human tyrosyl-DNA phosphodiesterase 1 (TDP1): qHTS in cells in absence of CPT; DT40 Tdp1-/- hTDP1 cells, no CPT, ATP luminescence, 48 h; Potency, µM (titrated, usually from 46.2 µM), for inactives: at the highest dose activity change, negative = growth inhibition, usual class: inhibitors; hit rate 15% among 420,000; AID 686978, 2013; further: potency means the concentration at half of the fitted maximal effect; nearly all actives have a fitted effect of over 55% in size
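Compound effects on proliferation are scored in DT40 Tdp1-/-;hTDP1 cells in the absence of CPT. ATP levels (CellTiter-Glo luminescence) are recorded after a ≥48 hr, 37 °C incubation.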
IL1B secr inh: inhibitors of inflammasome signaling (IL-1 beta secretion) | activity change, % at 57.5 µM | THP-1 LPS/ATP IL-1B secretion, AlphaLISA, 16 h; hits give low values | hit rate 4.7% among 360,000 | AID 743279; in the data active means activity change below about -50%; inconclusive means mostly about -30% to -49%
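Secreted IL-1B measured by AlphaLISA bead assay after 16 h compound exposure of THP-1 cells; compounds (final up to 57.5 uM) added 1 h before LPS (250 ng/mL) and ATP (1.25 mM) stimulation; lower signal means less secretion.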
DT40 TDP1 CPT: DT40-hTDP1 cell growth loss with CPT | chicken DT40 Tdp1-/-;hTDP1 cells + 20 nM CPT, ATP luminescence, 48 h | Potency, µM (highest dose often 46.2 µM), without a hit: at the top dose activity change, negative = growth inhibition, usual class: inhibitors | hit rate 12% among 420,000 | AID 686979; further: potency means the concentration at half of the fitted maximal effect; nearly all actives have a fitted effect of over 55% in size
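Chicken DT40 Tdp1-/- cells stably complemented with human TDP1 were seeded at 400 cells/well in medium containing 20 nM camptothecin, exposed to pin-transferred compounds, and grown at 37 °C for at least 48 hr. Viability was read as ATP luminescence.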
12-LOX inh: blocks human arachidonate 12S-lipoxygenase; AID 1671190; hit rate 1.1% among 580,000; Potency, µM (top dose mostly 108 µM), without a hit: top-dose activity change, negative = inhibition, actives largely listed as inhibitors; P18054; purified 12hLO, xylenol orange hydroperoxide absorbance; further: potency means the concentration at half of the fitted maximal effect
Target sequence (P18054 whole entry, looked up): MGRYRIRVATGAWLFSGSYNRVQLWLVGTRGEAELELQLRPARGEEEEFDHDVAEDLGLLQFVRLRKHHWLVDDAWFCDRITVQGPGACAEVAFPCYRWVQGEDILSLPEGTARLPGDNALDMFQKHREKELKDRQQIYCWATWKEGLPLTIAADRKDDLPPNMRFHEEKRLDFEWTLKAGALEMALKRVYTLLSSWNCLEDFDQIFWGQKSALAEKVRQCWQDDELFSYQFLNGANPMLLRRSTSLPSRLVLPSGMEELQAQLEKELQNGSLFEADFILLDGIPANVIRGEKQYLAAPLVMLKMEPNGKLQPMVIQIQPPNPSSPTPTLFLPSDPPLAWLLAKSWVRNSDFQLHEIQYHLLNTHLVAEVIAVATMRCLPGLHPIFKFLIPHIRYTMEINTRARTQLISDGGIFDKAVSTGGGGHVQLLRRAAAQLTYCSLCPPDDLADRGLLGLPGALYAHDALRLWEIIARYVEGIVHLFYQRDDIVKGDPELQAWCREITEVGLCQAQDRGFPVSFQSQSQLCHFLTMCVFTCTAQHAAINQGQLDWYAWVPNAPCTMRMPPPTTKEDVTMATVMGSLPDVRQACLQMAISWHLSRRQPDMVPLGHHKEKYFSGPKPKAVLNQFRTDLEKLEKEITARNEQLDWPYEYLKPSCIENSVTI
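Purified human 12hLO at 150 nM in 25 mM Hepes, 0.01% Triton X-100, pH 7.0, preincubated 15 min at room temperature with compound. Reaction started with 40 uM arachidonic acid, 30 min at room temperature. Hydroperoxide measured by Fe-xylenol orange, 573/405 nm absorbance ratio.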
Active calls of the source: *; u = inconclusive; x = not tested or not shown; ! = not confirmed by another sample; [ ] = dose if it differs, or a comment. Unless noted, the call rests on the fitted dose curve; in most records, active means well fitted curve in the direction sought with a large enough effect; inconclusive means small, poorly fitted or top-dose-only effect, or another doubt; inactive means no such curve, though single readings can be large; an effect the other way counts as inactive or inconclusive. Unless noted, on the % scale 0 is the no-effect control and ±100 the full control effect.

SMILES	HT1080 IDH1KD tx	HT1080-NT tox	DT40 TDP1 no CPT	IL1B secr inh	DT40 TDP1 CPT	12-LOX inh
O=C(NCc1cccc(F)c1)c1cccc2c1C(=O)c1ccc(N3CCCC3)cc1S2(=O)=O	0%	0%	12µM*	0	u	x
CC(C)(C)OC(=O)N1CCC[C@@H]1C(=O)NCc1ccccc1	x	x	x	x	x	0%
CCCCC[C@@H]1C=C(C(=O)O)[C@H](c2ccc(Br)cc2)N1S(=O)(=O)c1ccc(C)cc1	-4%	2%	3%	16	10%	35µM*
Cc1ccc(Cn2nnc3c(=O)[nH]c(C4CCN(C(=O)Cc5cccs5)CC4)nc32)cc1	u	-28%	-23%	0	u	-1%
CNC(=S)N/N=C/c1ccccc1[N+](=O)[O-]	x	x	x	x	x	26%
O=C(C[n+]1ccc(Cc2ccccc2)cc1)Nc1ccc([N+](=O)[O-])cc1Cl	1%	-4%	15µM*	u	u	-30%
Cc1c(C)n(C)c2ccc(C(=O)NCCc3ccc(Cl)cc3)cc12	x	x	u	x	18µM*	0%
CC(C)c1noc(C2CCCN(S(=O)(=O)c3cn(C)cn3)CCC(=O)NCC2)n1 (configuration not stated)	x	x	x	x	x	-9%
Cc1ccc(CNC(=O)CSc2ccc(-c3sc(-c4ccccc4)nc3C)nn2)cc1	x	x	-24%	x	-26%	u
O=C(O)C[C@@H]1CCN(C(=O)C2CCCCC2)C[C@@H]1CCN1CCOCC1	x	x	x	x	x	-1%[176 µM]
COc1cccc2c(Cl)c(CC=C(Cl)Cl)c(C)nc12	-4%	-7%	-29%	-50*	-29%	-12%
NS(=O)(=O)c1cccc(NC(=O)c2cc(-c3cccs3)nc3ccccc23)c1	0%	-18%	15µM*	-18	21µM*	u
Cc1cc(C)c(S(=O)(=O)N/N=C/c2ccc([N+](=O)[O-])o2)c(C)c1	2%	-13%	u	-3	23µM*	u
Cc1ccc(S(=O)(=O)c2nc(-c3ccco3)oc2N(C)C)cc1	x	x	x	x	x	43%
CCCCN1C(=O)c2[nH]nc(-c3ccccc3O)c2C1c1ccc(OCc2ccccc2)c(OC)c1 (configuration not stated)	x	x	21µM*	x	u	4%
CC(C)(C)OC(=O)N1Cc2ccccc2C[C@H]1C(=O)NCC(=O)Nc1ccc2c(c1)OCO2	x	x	x	x	x	7%
C/C(=N/NC(=O)c1ccccc1)c1cccs1	x	x	x	x	x	4%
CCn1nc(CNC(=O)C(c2cccnc2)N2CCOCC2)c2ccccc21 (configuration not stated)	x	x	x	x	x	-19%
CC1CCN(c2cc(N3CCC(C)CC3)c([N+](=O)[O-])cc2/C=C(\C#N)c2nn(-c3ccccc3)c(N)c2C#N)CC1	-1%	4%	-27%	-8	u	45%[57.4 µM]
Cc1nn(Cc2cccc(F)c2)c(C)c1NC(=O)c1ccc(COc2ccccc2Cl)cc1	u	2µM*	u	0	15µM*	u
C=C1C(=O)OC2C=C(CO)CCC=C(CO)CC(OC(=O)C(C)C)C12 (configuration not stated)	13µM*	-1%	2.9µM*	-101*	2.9µM*	7%
Cc1cccc(OC(C)C(=O)Nc2ccc(SCc3cc(=O)n4c(ncn4C(C)C)n3)cc2)c1 (configuration not stated)	x	x	x	x	x	0%
c1ccc(-c2cn(C[C@H]3CC[C@@H]([C@@H]4CC[C@H](Cn5cc(-c6ccccc6)nn5)O4)O3)nn2)cc1	-17%	-11%	u	-14	26µM*	12%
CNCc1ccccc1F	x	x	x	x	x	3%[12.5 µM]
O=C(CCc1ccccc1)OCCN1CCOCC1	18%	17%	-3%	13	2%	u
SMILES	HT1080 IDH1KD tx	HT1080-NT tox	DT40 TDP1 no CPT	IL1B secr inh	DT40 TDP1 CPT	12-LOX inh
O=C(Nc1ccc(OC(F)(F)F)cc1)c1ccc(S(=O)(=O)N2CCOCC2)o1	-6%	-11%	16µM*	-51*	u	6%
O=C(Cc1n[nH]c(=O)c2ccccc12)NC1CCCc2c1[nH]c1ccccc21 (configuration not stated)	x	x	x	x	x	45µM*
Cc1cccc(C)c1NC(=O)C(c1ccccc1)N(C)CCc1ccccc1 (configuration not stated)	u	u	18µM*	18	u	-6%
Cc1cc(Cl)ccc1OCCCC(=O)NO	21µM*	21µM*	18µM*	-11	8.2µM*	u
Cn1cccc1CN1CCC2(CC1)COc1ccccc1NC2=O	x	x	x	x	x	10%[176 µM]
COc1ccc(C(=O)C[n+]2ccc(N(C)C)cc2)cc1	u	-9%	16µM*	22	u	221%
CC(C)OP(=O)(OC(C)C)/C(C=O)=N\Nc1ccc([N+](=O)[O-])cc1	16µM*	21µM*	u	-90*	16µM*	u
O=C(NCCc1ccco1)c1cc(COc2cccc(C(F)(F)F)c2)on1	u	-20%	u	-83*	u	276%
COC(=O)c1ccc(OC(=O)c2cc(-c3ccc(OC)cc3)nc3c(C)cc(C)cc23)cc1	x	x	x	x	x	-4%
COC(=O)Cc1[nH]nc2c1C1(C(=O)N(Cc3ccccc3)c3ccccc31)C(C#N)=C(N)O2 (configuration not stated)	6%	12%	-7%	-16	-9%	-21%
O=C(c1cccs1)N1CCC(N[C@H](c2ccccc2)C2CC(O)C2)CC1 (some centres not stated)	x	x	x	x	x	64%
CCC(=O)NC(=S)Nc1ccc(Cl)cn1	8%	18%	-1%	-6	-9%	5%
Cc1ccc(NC(=O)Nc2nnc(SCC(=O)N3CCC(C)CC3)s2)cc1	x	x	23µM*	x	u	-15%
Cc1cccc(-n2c(=O)c3c(cc(C)n3C)n(CC(=O)N(C)c3ccccc3)c2=O)c1	x	x	x	x	x	16%
O=C(NCc1cc(C(F)(F)F)cc(C(F)(F)F)c1)C1CC(c2c(Cl)cccc2Cl)=NO1 (configuration not stated)	-13%	-3%	u	-50*	u	4%
CCCCc1oc2ccc(NS(C)(=O)=O)cc2c1C(=O)c1ccc(OCCCN(CCCC)CCCC)cc1	x	x	6µM*	x	4.7µM*	40µM*!
Cc1nc(N2CCCCC2)n(CC(=O)Nc2ccc(Br)cc2F)c(=O)c1C	x	x	x	x	x	1%
